Compounds with a hit are over-represented: about 0.36% of the library has one in this group of screens.
IMPase cell inh = membrane-permeable compound that blocks inositol monophosphatase; CHO-M1 cells, IP1 accumulation, HTRF TR-FRET ratio; inhibition (IP1 accumulation), % at 46.1 µM; 120,000 tested, under 10 active; AID 901; active = well fitted curve in the direction sought with a large enough effect in the signal ratio, not every such curve was filed as active; inconclusive = small, poorly fitted or top-dose-only effect, or a change in a side signal; inactive = no such curve, though single readings can be large or run the other way; the % refers to the signal ratio;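 also: cells stimulated with carbachol in lithium chloride buffer; higher means more IMPase inhibition seen as more IP1 and lower FRET ratio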
Target sequence (P97697 whole entry, looked up): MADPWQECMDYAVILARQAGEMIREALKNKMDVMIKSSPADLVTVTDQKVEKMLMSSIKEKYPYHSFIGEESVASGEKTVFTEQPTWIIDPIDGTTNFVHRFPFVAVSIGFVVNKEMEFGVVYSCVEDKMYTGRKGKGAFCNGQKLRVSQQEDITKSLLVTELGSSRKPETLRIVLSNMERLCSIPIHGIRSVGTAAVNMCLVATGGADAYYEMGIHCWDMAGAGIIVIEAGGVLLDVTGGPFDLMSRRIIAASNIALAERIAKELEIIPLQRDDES
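Cellular IMPase inhibition is scored as a rise in cytosolic IP1, detected by competitive TR-FRET between d2-labelled IP1 and a europium anti-IP1 antibody. M1-expressing CHO cells were stimulated with carbachol for 30 min at 37C, with lithium (50 mM LiCl) present in the buffer.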
IMPase Li cell = cell-permeable IMPase inhibitors with lithium potentiation | AID 1457 | CHO-M1 cells, IP1 TR-FRET (IP-One), carbachol + lithium | Potency, µM (titrated, usually from 59.4 µM), usual class: inhibitors | actives 0.35% (n = 210,000); active = well fitted inhibition curve with a large enough effect; inconclusive = small, poorly fitted or top-dose-only effect; inactive = no such curve, though single readings can be large or run the other way;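 also: IP1 builds up when IMPase is blocked and the TR-FRET signal falls; nearly all actives have a fitted effect of over 50% in size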
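Lithium-sensitised IP1 accumulation assay; M1-expressing CHO cells treated 30 min at 37C with compound. Competitive antibody detection by time-resolved FRET followed a 10 min room-temperature lysis step.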
Large screens that a line does not name were inactive.

Cc1ccc(CNC(=O)C2CCC(CNc3nc(=S)[nH]c4ccccc34)CC2)cc1 (centres undefined)	none (no result: IMPase cell inh)
Cn1c(C(=O)OCC(=O)NCc2cccs2)cc2sccc21	IMPase cell inh inconclusive, IMPase Li cell 14µM
N#CC1=C2SCN(c3ccccc3)CN2C(=O)CC1c1c(Cl)cccc1Cl (centres undefined)	none
CCOc1ccc(CCNC(=O)CSc2nnnn2C)cc1OCC	none (no result: IMPase cell inh)
CC(=O)c1sc(NC(=O)COc2ccccc2)nc1C	IMPase Li cell 10µM (no result: IMPase cell inh)
O=C(CSc1nc2c(c(=O)[nH]1)CCC2)Nc1cccc(Cl)c1	none
COc1ccc(/C(O)=C2\C(=O)C(=O)N(c3cc(C)on3)C2c2ccc(OC)c(OC)c2)cc1OC (centres undefined)	none
Cc1nc(SCCC(=O)O)c2ccccc2n1	IMPase cell inh inconclusive, IMPase Li cell 13µM
CC(C)OC(=O)CNc1n[nH]c(=S)[nH]c1=O	IMPase Li cell 11µM (no result: IMPase cell inh)
CCCN1C(=O)C2(C(C(=O)c3ccc(C)o3)=C(O)C(=O)N2CCCN2CCOCC2)c2ccccc21 (centres undefined)	IMPase Li cell 10µM
N#Cc1nc(-c2cccc3ccccc23)oc1NCCN1CCCCC1	IMPase Li cell 11µM
CC(C)COC(=O)C(C)Nc1n[nH]c(=S)[nH]c1=O (centres undefined)	none (no result: IMPase cell inh)
Cc1ccc(Sc2ccc(NC(=O)c3ccc(S(C)(=O)=O)cc3Cl)cc2)cc1	IMPase cell inh inconclusive, IMPase Li cell 14µM
COC(=O)CCNc1n[nH]c(=O)[nH]c1=O	none (no result: IMPase cell inh)
O=C(O)CCSc1ccc2ccccc2n1	IMPase cell inh inconclusive, IMPase Li cell 14µM
CCCCC/C=C\C[C@@H](O)/C=C/C=C\CCC(=O)O	none (no result: IMPase cell inh)
O=C(Nc1cccc(F)c1)N1CCC2(CC1)CCN(C(=O)c1cc(C(F)(F)F)cc(C(F)(F)F)c1)CC2	none (no result: IMPase cell inh)
Clc1ccc(-n2ncc3c(N4CCCCCC4)ncnc32)cc1	IMPase cell inh inconclusive
COc1cccc(Cn2nnc(C(=O)Nc3ccc(C)cc3)c2N)c1	IMPase Li cell inconclusive
O=C(CCCCCn1c(=S)[nH]c2ccc(N3CCOCC3)cc2c1=O)NCCc1ccccc1	none (no result: IMPase cell inh)
Cc1ccc(N(CC(=O)Nc2ccc(-c3nc4ccc(C)cc4s3)cc2)S(C)(=O)=O)cc1	IMPase Li cell 13µM
Cc1ccc(C)c(N(CC(=O)Nc2ccc(-c3nc4ccc(C)cc4s3)cc2)S(C)(=O)=O)c1	none (no result: IMPase cell inh)
CCOc1ccc(CCNC(=O)c2ccc(Nc3nc4ccccc4n4nnnc34)cc2)cc1OCC	none (no result: IMPase Li cell)
COc1ccccc1NC(=O)c1sc2nc(C)c(C(=O)Nc3ccc(C)cc3C)c(-c3ccc(C)o3)c2c1N	none (no result: IMPase Li cell)
CC(=O)c1sc(NC(=O)COc2ccc(C(C)C)c(C)c2)nc1C	IMPase Li cell 11µM (no result: IMPase cell inh)
COc1cccc(C2/C(=C(\O)c3ccc(OC)c(OC)c3)C(=O)C(=O)N2c2cc(C)on2)c1 (centres undefined)	IMPase cell inh inconclusive, IMPase Li cell 10µM
COC(=O)C1=C(C(=O)OC)[C@@H]2N(C)c3ccc(OC)cc3[C@@]23C[C@@H](C(=O)OC)N(S(=O)(=O)c2ccc(C(F)(F)F)cc2)C3=N1	none (no result: IMPase cell inh)
O=C(O)c1ccc(CNc2ccccc2C(=O)O)cc1	IMPase Li cell 10µM
Cc1nnc(NC(=O)COc2ccccc2)s1	none
NC(CSCSCC(N)C(=O)O)C(=O)O (centres undefined)	none (no result: IMPase cell inh)
O=C(O)CCSc1nc2ccccc2c(=O)[nH]1	none
COc1cccc(CNC(=O)C2CCC(CNc3nc(=S)[nH]c4ccccc34)CC2)c1 (centres undefined)	IMPase Li cell 10µM (no result: IMPase cell inh)
COc1ccc(/C(O)=C2\C(=O)C(=O)N(c3cc(C)on3)C2c2ccccc2OC)cc1C (centres undefined)	none (no result: IMPase Li cell)
Cn1c(-c2ccc(S(=O)(=O)N3CCCC3)cc2)csc1=Nc1ccc(Cl)c(Cl)c1	none (no result: IMPase Li cell)
CC#CCN1c2ccccc2[C@]23C[C@@H](C(=O)OC)N(S(=O)(=O)c4ccc(C)cc4)C2=NC(C(=O)OC)=C(C(=O)OC)[C@H]13	none (no result: IMPase cell inh)
COCCNC(=O)CSc1nc(-c2ccc(F)cc2)[nH]c1-c1ccc(Cl)cc1	none (no result: IMPase Li cell)
CCOC(=O)C1=C(c2ccccc2)c2cc(OC)ccc2OC1C(=O)OCC (centres undefined)	none (no result: IMPase cell inh)
COC(=O)N1C2=C(c3ccccc3[C@@H]1CC(=O)Nc1ccc3ccc4cccc5ccc1c3c45)[C@@H]1C(=O)N(c3ccccc3)C(=O)[C@@H]1[C@H](C)C2	none (no result: IMPase cell inh)
O=C(CSc1nc(O)c(C/C=C/c2ccccc2)c(=O)[nH]1)Nc1cccc(F)c1	none (no result: IMPase Li cell)
Cc1cc(SCCC(=O)O)nc2ccccc12	IMPase cell inh inconclusive, IMPase Li cell 11µM
Cc1ccc(-c2nc(NC(=O)CSc3nnnn3-c3ccccc3)ns2)cc1	IMPase cell inh inconclusive, IMPase Li cell 10µM
O=S(=O)(NCCNC/C=C/c1ccc(Br)cc1)c1cccc2cnccc12	none (no result: IMPase cell inh)
CC(OC(=O)c1cc2sccc2n1C)C(=O)NCc1cccs1 (centres undefined)	none
COc1ccc(/C(O)=C2\C(=O)C(=O)N(c3cc(C)on3)C2c2ccccc2OC)cc1 (centres undefined)	IMPase Li cell 6.3µM
CCOC(=O)CSc1ccc2ccccc2n1	none (no result: IMPase cell inh)
O=C(Nc1cccc(O)c1)c1cc2nc(-c3ccc(Br)cc3)cc(C(F)(F)F)n2n1	none (no result: IMPase Li cell)
COCCOC(=O)c1c(C)nc(SCC(=O)Nc2ccc(OC)cc2)c(C#N)c1-c1ccco1	none
CCCc1nc(SCC(=O)NNC(=O)C2CCCCC2)c2ccccc2n1	IMPase Li cell inconclusive
N#Cc1cc2c(nc1SCc1ccccc1)CCCC2	IMPase Li cell 16µM (no result: IMPase cell inh)
CCC(CC)C(=O)Nc1cccc(C(=O)Nc2ccc(S(N)(=O)=O)cc2)c1	none (no result: IMPase cell inh)
COc1cc2c(cc1NC(=O)COc1ccc(Br)c(C)c1)oc1ccccc12	none (no result: IMPase Li cell)
CCc1cc(=O)oc2cc(C)cc(O)c12	IMPase cell inh inconclusive, IMPase Li cell 3.2µM
Cc1ncc2c(c1O)COP(=O)(O)OC2	none
Cc1ccc(-n2c(N)c(C#N)c(-c3ccc(Cl)cc3)c(C#N)c2=O)cc1	IMPase cell inh inconclusive, IMPase Li cell 28µM
N[C@H](C(=O)O)[C@H](OCc1ccccc1)C(=O)O	none
C/C=C(\C)C(=O)C[Si](C)(C)c1ccccc1	none (no result: IMPase cell inh)
O=C(O)CSc1ccc2ccccc2n1	IMPase cell inh inconclusive, IMPase Li cell 7.1µM
COc1ccc(NC(=O)CCSc2ccc3ccccc3n2)cc1	none (no result: IMPase cell inh)
CCc1ccc(OCC(=O)N(Cc2ccc(Cl)cc2)C2CCS(=O)(=O)C2)cc1 (centres undefined)	none (no result: IMPase Li cell)
Cc1cccc(-c2cc(C(=O)Nc3ccc4c(c3)OCCO4)c3ccccc3n2)c1	none
COc1ccc2[nH]c3c(Cl)ncnc3c2c1	none (no result: IMPase Li cell)
COC(=O)CNc1n[nH]c(=S)[nH]c1=O	IMPase cell inh inconclusive, IMPase Li cell 11µM
COc1cc([N+](=O)[O-])cc2sc(NC(=O)C(C)(C)C)nc12	none (no result: IMPase cell inh)
COC(=O)c1sc(NC(=O)COc2c(C)cccc2C)nc1C	none (no result: IMPase cell inh)
COCCn1c(=O)c(-c2cccc(C#N)c2)nc2cnc(N(C)C)nc21	none (no result: IMPase cell inh)
COc1cc2cc3c4cc(OC)c(OC)cc4cc[n+]3c(C)c2cc1OC	none
C=CCN1C(=O)C2(C(C(=O)c3ccc(C)o3)=C(O)C(=O)N2CCCN2CCOCC2)c2ccccc21 (centres undefined)	none (no result: IMPase Li cell)
CCCc1nc(SCC(=O)NNC(=O)c2ccc(OC)cc2)c2ccccc2n1	IMPase Li cell 10µM (no result: IMPase cell inh)
C#Cc1cccc(Nc2ncnc3cc(OC)c(OC)cc23)c1	none (no result: IMPase cell inh)
CCCSc1nnc2c(n1)OC(c1ccc(Br)s1)Nc1ccccc1-2 (centres undefined)	none (no result: IMPase Li cell)
c1ccc(CCNc2nc3ccccc3n3nnnc23)cc1	IMPase cell inh inconclusive, IMPase Li cell 3.5µM
